Results filed as inconclusive are left out. The source made the active and inactive calls. Calls follow the shape of the dose curve; as a rule, active = well fitted cell-killing curve with a large enough effect in the repeat runs; inconclusive = weak or mixed curves, or effect the other way; inactive = no such curve, though single readings can be large or run the other way.
Assay: qHTS assay to identify small molecule antagonists of the glucocorticoid receptor (GR) signaling pathway - cell viability counter screen (AID 720693); also: nearly all actives have a fitted effect of over 55% in size
Details: GR-bla HeLa viability, CellTiter-Glo luminescence, 18 h, with 5 nM dexamethasone present; series mostly up to 58.5 µM
Excerpt: National Center for Advancing Translational Sciences [NCATS]
NIH Chemical Genomics Center [NCGC]
U.S. Environmental Protection Agency [EPA]
National Institutes of Environmental Health Sciences [NIEHS]
National Toxicology Program [NTP]
U.S. Food and Drug Administration [FDA]
The Glucocorticoid receptor (GR) is one of the members of the nuclear receptor family of ligand-dependent transcription factors. GR plays a critical role in carbohydrate, protein and lipid metabolisms and programmed cell death. CellSensor GR-bla HeLa cell line (Invitrogen) contains a beta-lactamase reporter gene under the control of the glucocorticoid response element stably integrated into HeLa cells, a cervical cancer cell line that expresses glucocorticoid receptor. The activation of the reporter gene under culture conditions can be detected by fluorescence intensity. This cell line has been used to screen the Tox21 10K compound library and to identify the compounds that inhibit the GR signaling. The cytotoxicity of the Tox21 compound library against the GR-bla HeLa cell line was tested in parallel by measuring the cell viability using CellTiter-Glo assay in the same wells.
Tox21 Assay Protocol Summary:
The GR-bla HeLa cells were dispensed at 1500 cells/5 ul/well in 1536-well black wall/clear bottom plates using a Multidrop Combi (ThermoFisher Scientific, Waltham, MA) dispenser. After the assay plates were incubated at a 37 C/5% CO2 incubator for 4 hours, 23 nL of compounds dissolved in DMSO, positive controls or DMSO only was transferred to the assay plate by a pintool station (Kalypsys, San Diego, CA), followed by addition of 1 uL of dexamethasone (5 nM, final concentration in the well). The plates were incubated at 37 C for 18 hours. After 1 uL of LiveBLAzerTM B/G FRET substrate was added using a Flying Reagent Dispenser (Aurora Discovery, San Diego, CA), the plates were incubated at room temperature (RT) for 2 hours, and fluorescence intensity was measured by an Envision plate reader (PerkinElmer, Shelton, CT). After measurement of bla assay, 3 ul CellTiter-Glo (Promega, Madison, WI) was added to measure the cytotoxicity and the plates were then incubated at RT for 30 min. The luminescence was measured using a ViewLux (Perkin Elmer) plate reader.

Structure (SMILES) | outcome
CCCCCCCCN1CCCC1=O | inactive
O=C(O)CNC(=O)c1ccccc1 | inactive
N[C@H](C(=O)O)[C@@H](O)c1ccc(O)c(O)c1 | inactive
Cc1ccc(-c2ncc(Cl)cc2-c2ccc(S(C)(=O)=O)cc2)cn1 | inactive
OCCCCCO | inactive
O=S(=O)(O)c1cc(O)c(O)c(S(=O)(=O)O)c1 | inactive
CN(C)C(=O)Oc1cccc([N+](C)(C)C)c1 | inactive
Nc1ccncc1N | inactive
CCOC(=O)COc1cc(-n2ncc(C(F)(F)F)c(C)c2=O)c(F)cc1Cl | inactive
CCOc1ccc2nc(S(N)(=O)=O)sc2c1 | inactive
CC(C)(N)C#N | inactive
CC(=O)c1cnccn1 | inactive
CCN(CC#N)c1cccc(C)c1 | inactive
CC1(C)OC[C@@H](COC(=O)CCc2ccc(OC[C@@H](O)CNCCNC(=O)N3CCOCC3)cc2)O1 | inactive
COc1cc(C(=O)OC(COCCC(C)C)CN2CCOCC2)cc(OC)c1OC (stereo not given) | inactive
CCOC(=O)OC(C)OC1=C(C(=O)Nc2ccccn2)N(C)S(=O)(=O)c2ccccc21 (stereo not given) | inactive
CC[N+](CC)(CC(=O)Nc1c(C)cccc1C)Cc1ccccc1 (tested in a mixture with another compound) | inactive
C[N+]1(C)CCCC(OC(=O)C(O)(c2ccccc2)c2ccccc2)C1 (stereo not given) | inactive
CCCCCCCC1CCCC1=O (stereo not given) | inactive
C=CCCC(=O)O | inactive

Structure (SMILES) | outcome
COc1cc(C(=O)NCc2ccc(OCCN(C)C)cc2)cc(OC)c1OC | inactive
CC(=O)c1ccccc1[N+](=O)[O-] | inactive
CCCCS(=O)(=O)N[C@@H](Cc1ccc(OCCCCC2CCNCC2)cc1)C(=O)O | inactive
COc1cc(C)nc(-n2nc(C)cc2OC)n1 | inactive
CCCCCCC1CCC(=O)O1 (stereo not given) | inactive
COCCOC[C@H](CC1(C(=O)NC2CCC(C(=O)O)CC2)CCCC1)C(=O)Oc1ccc2c(c1)CCC2 (stereo not given in full) | inactive
C=C(C)C(=O)OCC1CCCO1 (stereo not given) | inactive
CO[C@@]1(NC(=O)C(C(=O)O)c2ccc(O)cc2)C(=O)N2C(C(=O)O)=C(CSc3nnnn3C)CO[C@@H]21 (stereo not given in full) | inactive
NS(=O)(=O)Cc1noc2ccccc12 | inactive
CCOC(=O)CCC(=O)OCC | inactive
c1coc(CNc2ncnc3nc[nH]c23)c1 | inactive
O=C(CO)[C@@H](O)[C@H](O)[C@H](O)CO | inactive
c1ccc2sc(SN3CCOCC3)nc2c1 | inactive
Cc1ccc(C(=O)c2ccccc2)cc1 | inactive
NC(=O)Cc1cccc2ccccc12 | inactive
CCCCc1ccc2c(n1)[C@@H](c1ccc(OC)cc1C[C@H](C)C(=O)O)[C@H](C(=O)O)[C@H]2c1ccc2c(c1)OCO2 | inactive
Cc1ccc(C(=O)Nc2ccc(S(=O)(=O)O)c3cc(S(=O)(=O)O)cc(S(=O)(=O)O)c23)cc1NC(=O)c1cccc(NC(=O)Nc2cccc(C(=O)Nc3cc(C(=O)Nc4ccc(S(=O)(=O)O)c5cc(S(=O)(=O)O)cc(S(=O)(=O)O)c45)ccc3C)c2)c1 | inactive
CN(C)[C@@H]1C(=O)C(C(=O)NCN2CCCC2)=C(O)[C@@]2(O)C(=O)C3=C(O)c4c(O)cccc4[C@@](C)(O)C3C[C@@H]12 (stereo not given in full) | inactive
CCCCCC(C)N (stereo not given) | inactive
CC(C)CCCO | inactive
